Screens as filed in PubChem.
An excerpt weighted towards active compounds, which were near 19% of everything screened.
TDP1 cell noCPT = qHTS for Inhibitors of human tyrosyl-DNA phosphodiesterase 1 (TDP1): qHTS in cells in absence of CPT | DT40 Tdp1-/- hTDP1 cells, no CPT, ATP luminescence, 48 h | 420,000 compounds, 15% hits | AID 686978, 2013 | Potency, µM (series often up to 46.2 µM), usual class: inhibitors; further: nearly all actives have a fitted effect of over 55% in size
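Luminescent ATP content (CellTiter-Glo) served as the growth readout. Knockout chicken DT40 cells expressing human TDP1 were exposed to compounds without camptothecin for a minimum 48 hr at 37 °C.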
IL1B secr inh = blocks inflammasome-driven IL-1 beta release; THP-1 LPS/ATP IL-1B secretion, AlphaLISA, 16 h; active compounds read low; 360,000 compounds, 4.7% hits; activity change, % at 57.5 µM; in the data active means activity change below about -50%; inconclusive means mostly about -30% to -49%
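THP-1 cells pretreated 1 hr with compounds (up to 57.5 uM final), then stimulated with LPS (250 ng/mL final) plus ATP (1.25 mM final); secreted IL-1B measured by AlphaLISA after 16 hr, decreased signal indicating inhibition.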
TDP1 cell CPT = DT40-hTDP1 cell growth loss with CPT; chicken DT40 Tdp1-/-;hTDP1 cells + 20 nM CPT, ATP luminescence, 48 h; Potency, µM (doses to about 46.2 µM), usual class: inhibitors; 420,000 compounds, 12% hits; further: nearly all actives have a fitted effect of over 55% in size
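Chicken DT40 Tdp1-/- cells complemented with human TDP1, 400 cells/well, exposed to compounds plus 20 nM camptothecin for at least 48 h at 37 C; viability read as ATP content by CellTiter-Glo luminescence.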
HT1080-NT tox = kills 2HG-producing HT-1080-NT fibrosarcoma cells; HT-1080-NT fibrosarcoma viability, CellTiter-Glo ATP luminescence, 48 h; Potency, µM (doses to about 46.1 µM), usual class: cytotoxic; 360,000 compounds, 1.6% hits; AID 686970;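 further: NT is the 2HG producing partner of a matched IDH1 knockdown line; nearly all actives have a fitted effect of over 55% in size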
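Fibrosarcoma NT cells, 750 per well in 5% FBS RPMI, were exposed to compound for 48 hours. Viability: CellTiter-Glo luminescence.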
HT1080 IDH1KD tx = toxicity to HT-1080 IDH1 knockdown cells (counter line). HT-1080 IDH1 knockdown viability, ATP luminescence, 48 h. Potency, µM (highest dose often 46.1 µM), most hits filed as cytotoxic. 360,000 compounds, 2% hits
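HT-1080-IDH1KD cells (IDH1 knocked down), 750/well in RPMI with 5% FBS, treated with compound 48 h at 37 degrees C. Viability by CellTiter-Glo luminescence, normalised to DMSO and no-cell wells; concentration-response curves classed.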
Numbers stand for hits; - = inactive; ? = inconclusive; . = no result given; [ ] = remark or other dose. Unless noted, the call rests on the fitted dose curve; in most records, active means well fitted curve in the direction sought with a large enough effect; inconclusive means small, poorly fitted or top-dose-only effect, or another doubt; inactive means no such curve, though single readings can be large; an effect the other way counts as inactive or inconclusive.

SMILES | TDP1 cell noCPT | IL1B secr inh | TDP1 cell CPT | HT1080-NT tox | HT1080 IDH1KD tx
C[N+](C)(C)c1ccc(/C=C/c2ccnc3ccccc23)cc1 | 0.63µM | . | 0.79µM | . | .
COc1ccc(Cl)cc1/C=C1/C(=O)ON=C1C | ? | - | ? | - | -
O=C1CCC[C@@H]2C[C@@]3(C[C@@H]4CCN1[C@H]24)Nc1cc(Cl)c(Cl)cc1NC3=NCc1ccccc1 | 20µM | - | 18µM | - | -
N#Cc1c(-c2ccccc2)nc(SCc2nc(N)nc(N3CCCCC3)n2)[nH]c1=O | ? | - | 11.6µM | - | ?
C[C@@H]1COC(=O)[C@H](CC(=O)OC(C)(C)C)C/C=C\C[C@H](CC(=O)N(CCO)Cc2ccccc2)C(=O)N1 | - | - | - | - | -
O=C(O)CC1(CC(=O)Nc2nccs2)CCCCC1 | - | - | ? | - | -
Cc1ccc(CN2CC(C(=O)N3CCN(c4ccccc4O)CC3)CC2=O)cc1 (stereo unspecified) | ? | - | - | - | -
COc1cc(CN(C(=O)c2ccccc2[N+](=O)[O-])c2ccccn2)cc(OC)c1OC | 14.6µM | . | ? | . | .
Cc1cccc2sc(N(CCCN(C)C)C(=O)c3sc4ccccc4c3Cl)nc12 | 23µM | - | 16µM | - | -
CCOC(=O)c1c(C)n(S(=O)(=O)c2ccc(C)cc2)c2ccc(NS(=O)(=O)c3ccc(C)cc3)cc12 | 20.6µM | . | 18.4µM | . | .
CCCCn1c(O)c2n(c1=O)Cc1ccccc1N=C2c1ccccc1 | ? | - | ? | - | -
CC(C)c1ccc(C(=O)N2CCCC(c3cc(C(=O)NCc4ccccc4)no3)C2)cc1 (stereo unspecified) | 14.6µM | - | 13µM | - | ?
COc1ccc(CNc2ncnc3c2[nH]c2cc(OC)c(OC)cc23)cc1 | ? | -95 | ? | - | ?
CN(C(=O)c1ccc(NC(=O)Cc2ccc(NC(=O)C3CCCN(C(=O)C4CC4)C3)cc2)cc1)C1CC1 (stereo unspecified) | ? | - | - | - | -
C=CCOc1ccc(Cl)cc1-c1noc(-c2csc([C@H]3C[C@H](O)[C@@H](CO)O3)n2)n1 | ? | - | ? | ? | -
Cc1ccc(SCC(=O)OCC(=O)NCCc2ccc(S(N)(=O)=O)cc2)c(C)c1 | - | - | - | - | -
COc1ccc2cc(C(=O)N/N=C/c3cc(OC)c(OC)c(OC)c3)[nH]c2c1 | - | ? | - | - | -
Cc1ccc(S(=O)(=O)N2CCN(C(=O)CCn3cncn3)CC2)cc1 | - | - | - | - | -
COc1ccc(CN2CCN(c3ccccn3)CC2)c(OC)c1C | 13µM | - | ? | - | ?
COc1cccc(CNC(=O)Cn2ccc3cc(S(=O)(=O)N4CCC(C)CC4)ccc32)c1 | ? | - | ? | - | -
Cc1c(/C=N/NC(=O)COc2ccccc2[N+](=O)[O-])c2ccccc2n1C | ? | - | ? | - | -
OC1OC[C@@H](O)[C@H](O)[C@@H]1O (stereo partly specified) | - | . | - | . | .
COCC(=O)N1CCC(Oc2ccc(C(=O)NCc3cc(C)n(C)n3)cc2)CC1 | - | - | - | - | -
CC(=O)NCCC(=O)Nc1ccc(C)c(F)c1 | - | - | - | - | -
COc1ccccc1N/C(N)=N/c1nc(C)cc(C)n1 | ? | - | ? | - | -
SMILES | TDP1 cell noCPT | IL1B secr inh | TDP1 cell CPT | HT1080-NT tox | HT1080 IDH1KD tx
CC1CCCCC1NC(=O)Cn1ncc2ccccc21 (stereo unspecified) | - | - | - | - | -
CN(C)CCOc1nc(-c2ccccc2)nc2c1oc1ccccc12 | 23.1µM | -99.1 | ? | ? | -
CCc1ccc(NC(=O)CSc2ccc(-c3sc(-c4ccccc4)nc3C)nn2)cc1 | 12µM | . | ? | . | .
O=C(Nc1ccc(S(=O)(=O)Nc2ccccc2)cc1)N1CCCC1 | - | . | - | . | .
CCC(=O)N(CCC(c1ccc(C)cc1)c1ccco1)Cc1ccco1 (stereo unspecified) | 23.1µM | - | ? | - | -
O=C(c1ccc(Br)cc1)c1cc2ccc(O)cc2oc1=O | 16.4µM | - | ? | - | -
CCc1nc2ccc(C(=O)NCCC(C)C)cn2c1N(CC)CCOC | 21µM | - | ? | - | -
CN1C(=O)CC(CC(=O)N2CCCCC2CCO)(c2cccc(F)c2)C1=O (stereo unspecified) | - | . | - | . | .
C[C@H](CO)N1C[C@H](C)[C@@H](CN(C)S(=O)(=O)c2ccccc2)Oc2ccc(NC(=O)CCC(F)(F)F)cc2C1=O | - | - | 21µM | - | -
Cc1ccc2[nH]c(=O)c(CN(CCCN3CCOCC3)Cc3nnnn3C3CCCC3)cc2c1 | - | - | ? | - | ?
COCCCNC(=O)C1CCN(Cc2nc(-c3ccc(OC)c(OC)c3)oc2C)CC1 | - | . | - | . | .
O=C(COC(=O)c1ccccc1SCC(=O)N1CCCC1)Nc1ccc(OC(F)F)cc1 | ? | - | - | - | -
COc1ccc(OC)c(/C=N\Nc2nccs2)c1 | ? | - | ? | - | -
Cc1ccc(CN(C(=O)COc2ccc(Br)cc2)C2CCS(=O)(=O)C2)o1 (stereo unspecified) | - | - | ? | - | -
CN(C(=S)NC(=O)C12CC3CC(CC(C3)C1)C2)c1ccc(O)cc1 | 4.61µM | - | 5.8µM | - | -
Cc1cccc(NC(=O)c2nc[nH]c2C(=O)NCCCCCCNC(=O)c2[nH]cnc2C(=O)Nc2cccc(C)c2)c1 | 23.1µM | - | 11.6µM | - | -
O=C(COc1ccccc1)Nc1sc2c(c1C(=O)Nc1ccccc1Cl)CCCCC2 | - | . | - | . | .
C=CCn1c(SC(C)CC)nc(O)cc1=O (stereo unspecified) | - | - | - | - | -
Cc1[nH]n(-c2ccccc2)c(=O)c1/C=N/NC(=O)C(C)C | ? | - | 15µM | - | -
Cc1ccc(S(=O)(=O)CCC(=O)Nc2ccc(Br)cc2C)cc1 | - | . | - | . | .
Cc1cccc(NC(=S)NCC(C)CSc2ccc(Cl)cc2)c1 (stereo unspecified) | 16µM | - | ? | ? | ?
CCOC(=O)C1(CC2CC2)CCN(C(=O)c2cc(C3CC3)nc3ccccc23)CC1 | 23.1µM | -83.7 | ? | - | -
CCOCCCNC(=O)c1[nH]c2cc(OC)ccc2c1Sc1ccccc1 | - | . | - | . | .
O=C(/C=C/c1ccc([N+](=O)[O-])cc1)c1cccs1 | ? | - | ? | - | -
COc1ccc(-c2sc3cc4c(cc3c2-c2ccc(OCCN3CCCCC3)cc2)OCO4)cc1 | 20.6µM | - | 16.4µM | - | -
